Laboratory results reported in PubChem BioAssay.
Active and inactive are the calls of the source. Unless noted, no rule for the calls is given here.

What was measured:
[1] = anti-His antibody binders, primary screen, artefact control for SMM control protein annotation, biochemical, small-molecule microarray, 635 nm fluorescence (AID 1128); conditions: anti-His Alexa647 antibody binding, higher = more signal;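 also: score merges feature fluorescence with signal-to-noise for each printed compound spot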
[2] = tested on: Human papillomavirus type 1a E7 protein (residues 1-88); assay: HPV1a E7 small-molecule binders, primary screen, biochemical, small-molecule microarray, residues 1-88, 635 nm (AID 1129); conditions: small-molecule microarray binding, fluorescence 635 nm; higher = more signal
[3] = target: Focal adhesion kinase 1 (Homo sapiens) (UniProt Q05397); assay: small-molecule microarray binders of FAK, primary screen, biochemical, 635/667 nm fluorescence, BSA, DTT (AID 1130); conditions: PTK2 binding, 635 nm fluorescence, higher = more signal;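 also: composite of spot emission at 667 nm and signal to noise over triplicate slides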
Focal adhesion kinase 1 (Homo sapiens), sequence (Q05397 whole entry, looked up): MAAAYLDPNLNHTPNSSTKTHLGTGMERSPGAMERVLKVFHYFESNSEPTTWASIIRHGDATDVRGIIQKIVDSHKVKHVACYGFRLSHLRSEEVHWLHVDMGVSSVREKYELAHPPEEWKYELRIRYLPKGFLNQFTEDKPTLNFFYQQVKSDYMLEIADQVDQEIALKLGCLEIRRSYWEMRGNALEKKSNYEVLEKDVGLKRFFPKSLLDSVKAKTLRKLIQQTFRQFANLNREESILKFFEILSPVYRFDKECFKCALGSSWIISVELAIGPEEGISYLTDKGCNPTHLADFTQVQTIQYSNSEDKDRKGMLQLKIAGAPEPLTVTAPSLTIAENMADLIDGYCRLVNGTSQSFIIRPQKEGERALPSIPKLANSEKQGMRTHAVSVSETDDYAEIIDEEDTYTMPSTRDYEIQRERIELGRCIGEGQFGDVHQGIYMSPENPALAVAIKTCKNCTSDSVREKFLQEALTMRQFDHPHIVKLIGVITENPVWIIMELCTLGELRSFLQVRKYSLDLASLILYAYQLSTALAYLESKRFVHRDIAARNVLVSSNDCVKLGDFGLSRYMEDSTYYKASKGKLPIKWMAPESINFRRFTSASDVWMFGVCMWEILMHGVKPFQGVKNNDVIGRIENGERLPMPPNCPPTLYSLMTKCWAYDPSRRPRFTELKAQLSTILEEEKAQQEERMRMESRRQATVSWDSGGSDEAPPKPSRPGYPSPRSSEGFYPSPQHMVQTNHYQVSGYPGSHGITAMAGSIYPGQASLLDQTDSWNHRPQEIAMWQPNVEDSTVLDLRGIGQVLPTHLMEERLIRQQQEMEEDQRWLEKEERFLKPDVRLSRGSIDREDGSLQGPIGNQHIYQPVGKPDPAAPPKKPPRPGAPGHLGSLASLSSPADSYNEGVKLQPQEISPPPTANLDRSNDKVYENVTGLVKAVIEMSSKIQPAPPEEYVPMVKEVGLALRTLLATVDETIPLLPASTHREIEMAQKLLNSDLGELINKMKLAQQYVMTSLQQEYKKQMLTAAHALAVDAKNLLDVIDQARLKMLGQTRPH

[4] = tested on: Fibrinogen (Alexa647-labelled); assay: fibrinogen binders on compound microarrays, profiling panel, artefact control for SMM control-protein annotation, biochemical, small-molecule microarray, 635/667 nm fluorescence (AID 1131); conditions: fibrinogen-A647 binding fluorescence, higher = more signal;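 also: z-score merges 667 nm fluorescence with per-spot signal-to-noise over triplicate slides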
[5] = target: Follistatin (Homo sapiens) (UniProt P19883); assay: follistatin binders on small-molecule microarrays, primary screen, biochemical, small-molecule microarray, 635/667 nm fluorescence (AID 1132); conditions: FST binding, 635 nm fluorescence, higher = more signal
Follistatin (Homo sapiens), sequence (P19883 whole entry, looked up): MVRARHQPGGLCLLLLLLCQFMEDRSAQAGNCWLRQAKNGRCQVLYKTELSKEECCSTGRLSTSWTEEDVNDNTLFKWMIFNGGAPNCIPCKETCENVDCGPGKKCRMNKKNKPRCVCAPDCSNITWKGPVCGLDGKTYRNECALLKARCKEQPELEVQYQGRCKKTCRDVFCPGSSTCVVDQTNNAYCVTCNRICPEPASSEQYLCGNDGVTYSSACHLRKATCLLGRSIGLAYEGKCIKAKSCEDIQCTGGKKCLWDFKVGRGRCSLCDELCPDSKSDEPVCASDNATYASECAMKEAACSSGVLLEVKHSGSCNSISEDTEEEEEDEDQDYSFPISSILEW

[6] = target: Fibroblast growth factor 2 (Homo sapiens) (UniProt P09038); assay: FGF2 binders on small-molecule microarrays, primary screen, biochemical, small-molecule microarray, 635/667 nm fluorescence (AID 1133); conditions: small-molecule microarray binding, FGF2, fluorescence 635/667; higher = more signal
Fibroblast growth factor 2 (Homo sapiens), sequence (P09038 whole entry, looked up): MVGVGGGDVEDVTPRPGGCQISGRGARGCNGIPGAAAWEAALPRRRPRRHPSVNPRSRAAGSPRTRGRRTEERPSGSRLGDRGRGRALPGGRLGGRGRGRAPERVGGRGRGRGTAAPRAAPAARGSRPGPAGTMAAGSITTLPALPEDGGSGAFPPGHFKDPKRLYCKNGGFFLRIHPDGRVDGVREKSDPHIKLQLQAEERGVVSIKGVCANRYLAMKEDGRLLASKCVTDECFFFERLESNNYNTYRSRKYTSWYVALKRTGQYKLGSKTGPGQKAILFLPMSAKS

[7] = mitochondrial membrane potential change in A549 cells, profiling panel, cell-based, JC-1 fluorescence, basal, 24 h, 100 nL (AID 1138); conditions: higher = more signal;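 also: A549 lung adenocarcinoma cells under basal conditions with no added stimulus; test concentration not given here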
Lefty1 = Lefty1 binders on small-molecule microarrays, primary screen, biochemical, small-molecule microarray, 635/667 nm fluorescence (AID 1139); conditions: small-molecule microarray binding, fluorescence 635/667; higher = more signal
[8] = tested on: wheat germ agglutinin (Triticum aestivum), Alexa647-labelled; assay: wheat germ agglutinin binders on compound microarrays, profiling panel, artefact control for SMM control-protein annotation, biochemical, small-molecule microarray, 635/667 nm fluorescence (AID 1140); conditions: WGA-A647 binding, 635 nm fluorescence, higher = more signal;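 also: score merges 667 nm feature emission with signal to noise over triplicate slides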
[9] = target: Luciferin 4-monooxygenase (Photinus pyralis) (UniProt P08659); assay: firefly luciferase enzyme inhibitors, primary screen, biochemical, luminescence, purified enzyme, 2006 set (AID 1141); conditions: SteadyGlo luminescence, 30 min, higher = more signal, called active from +8 up or from −8 down;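 also: cell-free assay with purified firefly luciferase at 100 ng per well in PBS; test concentration not given here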
Luciferin 4-monooxygenase (Photinus pyralis), sequence (P08659 whole entry, looked up): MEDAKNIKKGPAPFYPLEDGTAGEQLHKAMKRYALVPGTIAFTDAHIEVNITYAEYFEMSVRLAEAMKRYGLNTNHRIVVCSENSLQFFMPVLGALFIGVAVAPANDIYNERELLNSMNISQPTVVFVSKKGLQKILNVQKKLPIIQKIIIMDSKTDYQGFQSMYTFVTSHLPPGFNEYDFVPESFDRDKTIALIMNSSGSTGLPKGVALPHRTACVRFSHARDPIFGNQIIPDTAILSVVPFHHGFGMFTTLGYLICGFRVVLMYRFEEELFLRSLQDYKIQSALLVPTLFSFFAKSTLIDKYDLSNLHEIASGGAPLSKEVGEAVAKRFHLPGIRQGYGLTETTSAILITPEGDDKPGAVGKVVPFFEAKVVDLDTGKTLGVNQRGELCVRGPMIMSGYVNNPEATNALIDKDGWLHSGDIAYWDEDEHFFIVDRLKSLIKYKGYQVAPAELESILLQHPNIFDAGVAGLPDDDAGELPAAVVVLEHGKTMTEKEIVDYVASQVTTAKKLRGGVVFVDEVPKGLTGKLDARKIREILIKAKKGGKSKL

[10] = tested on: Wnt5a (protein binding on small-molecule microarray); assay: Wnt5a binders on small-molecule microarray, primary screen, biophysical, 635/667 nm fluorescence (AID 1142); conditions: 635 nm fluorescence, higher = more signal;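 also: fluorescence read at 667 nm with signal to noise per printed feature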
[11] = cell viability in Huh7 cells, primary screen, cytotoxicity control for HCV replication inhibitor project, CellTiter-Glo luminescence, basal, 48 h (AID 1143); conditions: Huh7 HCV replicon, higher = more signal, called active from +8 up or from −8 down;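 also: Huh7 hepatoma cells carrying a hepatitis C replication reporter with no stimulus; test concentration not given here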
[12] = P. aeruginosa biofilm formation inhibitors, primary screen, PAO1 strain, BacTiter-Glo luminescence, LB-PBS (AID 1144); conditions: 12 h, higher = more signal
[13] = CREB reporter modulators without forskolin, primary screen, cell-based, PC12, CRE-LacZ reporter, unstimulated (AID 1145); conditions: no forskolin, luminescence, 4.5 h, higher = more signal, called active from +8 up or from −8 down
[14] = CREB reporter modulators under forskolin, primary screen, cell-based, PC12, CRE-LacZ reporter, forskolin-stimulated (AID 1146); conditions: luminescence, 4.5 h, higher = more signal, called active from +8 up or from −8 down;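 also: PC12 cells with 6xCRE LacZ reporter stimulated by forskolin 10 µM; beta-galactosidase reporter signal reflecting CREB driven transcription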
[15] = target: Streptavidin (Streptomyces avidinii) (UniProt P22629); assay: streptavidin binders on small-molecule microarray, primary screen, artefact control for SMM compound annotation, biophysical, 635/667 nm fluorescence (AID 1147); conditions: streptavidin binding, higher = more signal;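 also: signal reflects streptavidin binding to arrayed compounds as a control protein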
Streptavidin (Streptomyces avidinii), sequence (P22629 whole entry, looked up): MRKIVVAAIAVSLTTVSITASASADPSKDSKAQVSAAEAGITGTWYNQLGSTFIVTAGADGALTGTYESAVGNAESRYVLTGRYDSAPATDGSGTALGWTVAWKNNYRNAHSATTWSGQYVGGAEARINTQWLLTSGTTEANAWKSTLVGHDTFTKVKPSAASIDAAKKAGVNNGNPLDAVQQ

[16] = small-molecule binders of probe aInhba, primary screen, biochemical, small-molecule microarray, 635/667 nm fluorescence (AID 1148); conditions: higher = more signal;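 also: score merges 667nm spot fluorescence with signal-to-noise for antibody binding to printed compounds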
Torsin-1A (Homo sapiens) [17] = target: Torsin-1A (Homo sapiens) (UniProt O14656); assay: torsin A binders from cell lysate, primary screen, small-molecule microarray, wild-type, 635/667 nm (AID 1149); conditions: COS7 hTOR1A-WT lysate, 635 nm fluorescence, higher = more signal
Torsin-1A (Homo sapiens), sequence (O14656 whole entry, looked up): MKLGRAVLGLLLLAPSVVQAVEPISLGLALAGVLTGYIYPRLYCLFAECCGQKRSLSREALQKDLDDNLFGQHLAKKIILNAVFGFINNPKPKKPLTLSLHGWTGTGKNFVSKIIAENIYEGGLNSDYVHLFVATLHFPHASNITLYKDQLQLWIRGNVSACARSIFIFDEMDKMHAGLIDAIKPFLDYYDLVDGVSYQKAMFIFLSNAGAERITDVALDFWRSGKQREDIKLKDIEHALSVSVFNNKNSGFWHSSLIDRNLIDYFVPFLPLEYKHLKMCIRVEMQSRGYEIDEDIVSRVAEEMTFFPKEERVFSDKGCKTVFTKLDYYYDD

Torsin-1A (Homo sapiens) [18] = target: Torsin-1A (Homo sapiens) (UniProt O14656); assay: small-molecule binders of mutant TOR1A in lysate, primary screen, cell lysate, small-molecule microarray, COS7 lysate, 635/667 nm fluorescence (AID 1150); conditions: COS7 hTOR1A mutant lysate, 635 nm fluorescence, higher = more signal;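 also: score pools 667 nm emission and signal to noise measuring lysate protein binding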
[19] = tested on: Sonic hedgehog protein (Shh); assay: small-molecule binders of Shh protein, primary screen, biochemical, small-molecule microarray, 635/667 nm fluorescence (AID 1151); conditions: small-molecule microarray binding, 635 nm fluorescence; higher = more signal;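 also: Shh protein binding to compounds spotted on small-molecule microarray slides; score combines spot fluorescence intensity with signal-to-noise across triplicate slides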

| Compound | composite z-score [1] | composite z-score [2] | composite z-score [3] | composite z-score [4] | composite z-score [5] | composite z-score [6] | z-score [7] | composite z-score (Lefty1) | composite z-score [8] | z-score [9] | composite z-score [10] | z-score [11] | z-score [12] | z-score [13] | z-score [14] | composite z-score [15] | composite z-score [16] | composite z-score (Torsin-1A (Homo sapiens) [17]) | composite z-score (Torsin-1A (Homo sapiens) [18]) | composite z-score [19] |
| --- | --- | --- | --- | --- | --- | --- | --- | --- | --- | --- | --- | --- | --- | --- | --- | --- | --- | --- | --- | --- |
| COC(=O)[C@@]1(Cc2ccccc2)[C@H]2c3cc(C(=O)N4CCCC4)n(CCN4CNCC4=O)c3C[C@H]2CN1C(=O)c1ccccc1 | 0.361 | 1.21 | 1.72 | 0.728 | 0.257 | -0.709 | 0.791 | -0.0783 | 0.342 | 2.42 (inactive) | -0.042 | -0.119 (inactive) | 0.351 (inactive) | -0.182 (inactive) | -0.768 (inactive) | 2.04 | 0.202 | -0.0625 | 1.02 | -0.535 |
| O=C1C[C@@](C(=O)NC2CC2)(c2ccc([N+](=O)[O-])cc2)[C@@H](c2ccc(CO)cc2I)N1CC12CC3CC(CC(C3)C1)C2 | -0.317 | 1.18 | 0.32 | 0.751 | 1.07 | 0.718 | -0.558 | 1.15 | 0.793 | -0.318 (inactive) | 0.157 | -5.82 (inactive) | 0.87 (inactive) | 0.818 (inactive) | 1.25 (inactive) | 0.376 | -0.134 | -0.371 | 0.362 | 1.95 |
| O=C1OCC=C[C@H]2OC34C=CCN(Cc5ccccc5)C(=O)[C@H]3N(CCCCCO)C(=O)[C@@H]4[C@@H]12 (some centres not stated) | -0.171 | -0.614 | 0.0672 | -0.736 | -1.14 | -1.24 | 0.0704 | -1.09 | -1.29 | -0.423 (inactive) | -0.341 | -2.93 (inactive) |  | -0.354 (inactive) | -0.679 (inactive) | -1.62 | 0.0282 | -0.391 | -0.605 | -1.09 |
| CO[C@H]1COC(=O)CC=C[C@H](C)COC(=O)[C@@H](OCc2ccccc2)C=C[C@@H]1C | 0.507 | -0.67 | -0.3 | -0.418 | 1.56 | 1.83 | 0.33 | 1.69 | -0.726 | -0.275 (inactive) | -0.192 | -4.32 (inactive) |  | 0.252 (inactive) | -1.2 (inactive) | 0.846 | -0.29 | 2.67 | 2.29 | 2.06 |
| CO[C@H]1COC(=O)[C@H](C)COC(=O)[C@H](Cc2ccccc2)NC(=O)CC=C[C@H]1C | -0.384 | -1.55 | 0.195 | -1.04 | 1.42 | 0.807 | 1.71 | 1.16 | -1.5 | -1.14 (inactive) | 0.265 | -0.441 (inactive) |  | 0.707 (inactive) | -0.872 (inactive) | -0.0705 | 0.286 | 0.715 | -0.121 | 1.61 |
